Test results published in PubChem BioAssay (NCATS).
Records with an inconclusive call do not appear. The source made the active and inactive calls. The call rests on the fitted dose curve; in most records, active means well fitted cell-killing curve with a large enough effect; inconclusive means small, poorly fitted or top-dose-only effect, or effect the other way; inactive means no such curve, though single readings can be large or run the other way.

Experiment: Quantitative High-Throughput drug screen in 47 multiple myeloma cell lines against the NCATS MIPE library collection: PE2_PLB cell viability assay (AID 1919869); further: nearly all actives have a fitted effect of over 35% in size
Settings: PE2_PLB myeloma cells viability, ATP luminescence, 48 h; series mostly up to 45.8 µM; viability (% of control): at the top concentration
In short: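 Myeloma cells (500/well) treated with MIPE 4.0 compounds for 48 h at 37 °C, 5% CO2. Viability read as ATP via CellTiter-Glo luminescence after 5 min at RT; DMSO-only wells = 100%, media-only = 0% viability.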
Potency means the concentration at half of the fitted maximal effect.

Structure (SMILES) | viability (% of control) | Potency
COc1cnc(NS(=O)(=O)c2ccc(N)cc2)nc1 | 91.7% (inactive) | 
CCOc1cc(N)c(Cl)cc1C(=O)NCC1CN(Cc2ccc(F)cc2)CCO1 (centres undefined) | 101% (inactive) | 
NC(N)=NC(N)=NCCc1ccccc1 |  | 16.6 µM (active)
Cc1ccnc2c1NC(=O)c1cccnc1N2C1CC1 |  | 26.4 µM (active)
Cn1c(=O)c2c(ncn2CC(O)CO)n(C)c1=O (centres undefined) | 93.2% (inactive) | 
Cc1cccc(N(C)C(=S)Oc2ccc3ccccc3c2)c1 | 104% (inactive) | 
CC(C)(Sc1cc(C(C)(C)C)c(O)c(C(C)(C)C)c1)Sc1cc(C(C)(C)C)c(O)c(C(C)(C)C)c1 |  | 6.62 µM (active)
CCOC(=O)c1ccc(OC(=O)CCCCCN=C(N)N)cc1 | 120% (inactive) | 
CCN(C)C(=O)Oc1cccc([C@H](C)N(C)C)c1 | 135% (inactive) | 
